Screening results as filed in PubChem.
rTrxR1 inhibitor – inhibitors of rat thioredoxin reductase 1 | O89049 | recombinant rTrxR1, NADPH fluorescence consumption, selenite substrate | Potency, µM (series often up to 114 µM), for the others: at the top dose activity change, negative = inhibition, hits mostly inhibitors | 390,000 tested, 1% active | AID 588453; also: nearly all actives have a fitted effect of over 65% in size
Target sequence (O89049 whole entry, looked up): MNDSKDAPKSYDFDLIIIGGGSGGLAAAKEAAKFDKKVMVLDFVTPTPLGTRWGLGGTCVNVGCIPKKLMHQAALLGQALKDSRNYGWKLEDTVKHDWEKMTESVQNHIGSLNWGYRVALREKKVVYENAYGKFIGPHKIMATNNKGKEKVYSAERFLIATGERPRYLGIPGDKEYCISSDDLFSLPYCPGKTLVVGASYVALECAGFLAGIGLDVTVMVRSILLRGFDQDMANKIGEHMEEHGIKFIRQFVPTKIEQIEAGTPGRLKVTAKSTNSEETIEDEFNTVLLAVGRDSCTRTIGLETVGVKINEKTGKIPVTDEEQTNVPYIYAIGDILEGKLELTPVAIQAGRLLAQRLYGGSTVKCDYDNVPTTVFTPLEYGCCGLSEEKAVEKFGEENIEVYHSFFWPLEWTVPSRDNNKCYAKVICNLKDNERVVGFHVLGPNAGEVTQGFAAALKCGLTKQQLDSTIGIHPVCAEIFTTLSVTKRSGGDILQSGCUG
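Rat TrxR1 (90 nM in the dispensed reagent) was pre-reduced with 400 uM NADPH for 5 min at room temperature, then incubated with compound for 15 min. After 400 uM selenite was added, NADPH fluorescence (Ex 340/Em 450 nm) was followed for 8 min.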
GCN5L2 inh – blocks human GCN5L2 histone acetyltransferase; AID 504327; Potency, µM (titrated, usually from 58.9 µM), for inactives: at the top dose activity change, negative = inhibition, usual class: inhibitors; 390,000 tested, 0.21% active; GCN5L2 HAT assay, ThioGlo1 CoA-SH fluorescence; Q92830
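Free CoA generated was detected with ThioGlo1 (50uM) fluorescence at Ex340nm/Em540nm, read immediately and after 20 min at room temperature. Enzyme, 20 nM in HEPES pH 7.5 buffer, saw compounds 15 min before adding 75uM H3(1-25) peptide and 70uM acetyl-CoA.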
VDR inhibitor – inhibitors of human vitamin D receptor. P11473. VDR-SRC2-3 peptide fluorescence polarization, 2 h. Potency, µM, for the others: max response, negative = inhibition, hits mostly inhibitors. 400,000 tested, 0.93% active. AID 504847
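Fluorescence polarization assay measuring small-molecule disruption of VDR binding to the coregulator peptide SRC2-3. Compounds were pin-transferred (23 nl) into the reagent mix and incubated 2 h at room temperature before reading.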
TrxR1 substrate – substrates of rat thioredoxin reductase 1 | O89049 | purified TrxR1 substrate turnover, NADPH consumption readout | Potency, µM (top dose mostly 114 µM), without a hit: top-dose activity change, negative = substrate turnover | 390,000 tested, 0.01% active | AID 588456; also: nearly all actives have a fitted effect of over 50% in size
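Rat TrxR1, dispensed at 90 nM, was prereduced with 400 uM NADPH (final) for 5 min at ~22 deg C, then incubated with compound 15 min before 400 uM selenite. A first-read NADPH fluorescence drop versus no-compound background flagged substrates.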
The depositor's hits bear a star; i = inactive; ? = inconclusive; nt = not tested or not shown; ! = a repeat was not active; [ ] = another dose, or the depositor's remark. Most compounds without a hit are left out; they make up all but 1.8% or so of the library. Calls follow the shape of the dose curve; as a rule, active = well fitted curve in the direction sought with a large enough effect; inconclusive = small, poorly fitted or top-dose-only effect, or another doubt; inactive = no such curve, though single readings can be large; an effect the other way counts as inactive or inconclusive. % is scaled to controls: 0 for no effect and ±100 for the full control effect; potency is read from the fitted curve at half-maximal effect.

SMILES	rTrxR1 inhibitor	GCN5L2 inh	VDR inhibitor	TrxR1 substrate
CCOc1ccc(N2C(=O)/C(=C/c3ccco3)C(=O)NC2=S)cc1	?	22µM*	79µM*	-4%
COc1ccc(-c2cc(=NCCCCCC(=O)O)c3cc(C)ccc3o2)cc1	16µM*!	?	-14%	i
CNS(=O)(=O)c1ccc(-c2ccc(C=C3C(=O)NC(=O)NC3=O)o2)cc1	?	-5%	45µM*	0%
Cc1ccc(N2C(=O)NC(=O)/C(=C/C=C/c3ccco3)C2=O)cc1	-11%[57.1 µM]	22%	25µM*	8%[57.1 µM]
O=C(/C=C\c1ccc(Cl)cc1)N[C@@]12CCC(=O)[C@@H]3Oc4c(O)ccc5c4[C@@]31CCN(CC1CC1)[C@@H]2C5	nt	-17%	13%	nt
CCOc1ccc(N2C(=O)/C(=C\c3cccs3)C(=O)NC2=S)cc1	22µM*	-23%	6%	23%[57.1 µM]
Cc1ccc(NC(=O)NCc2ccc3c(c2)CCN3C(=O)c2ccccc2)c(Cl)c1	36%[57.1 µM]	-9%	15%	6%[57.1 µM]
CCOC(=O)c1c(-n2c(C)cc(C=C3C(=O)NC(=O)NC3=O)c2C)sc2c1CCCC2	-35%	-4%	-14%	-13%
CCOC(=S)SSC(=S)OCC	nt	?	50µM*	nt
O=C1NC(=O)C(=Cc2csc3ccccc23)C(=O)N1	?	-8%	35µM*	7%[57.1 µM]
CN(C)C(=O)Nc1ccc(-n2nc(C(C)(C)C)oc2=O)c(Cl)c1	nt	-20%	-1%	nt
O=C1NC(=S)N(c2ccccc2F)C(=O)/C1=C\c1cccs1	8.9µM*	-19%	?	-2%
COP(=S)(OC)Oc1ccc([N+](=O)[O-])cc1	nt	-8%	16µM*	nt
Cn1ncnc2c(=O)n(C)c(=O)nc1-2	?	-2%	-6%	40µM*
O=C1NC(=O)C2(CCCC2)C(=O)N1	1%	nt	-2%	-4%
Cc1ccc(-c2nc3c(=O)n(C)c(=O)nc-3n(C)n2)cc1	11µM*	nt	-25%	13µM*
CN1C(=O)NC(=O)/C(=C/c2ccc([N+](=O)[O-])o2)C1=O	?	-2%	71µM*	-1%[57.1 µM]
O=C1NC(=O)C(=Cc2cc3c(cc2[N+](=O)[O-])OCO3)C(=O)N1	8.9µM*	-9%	40µM*	9%
CC1(C)OC(c2ccccc2)=C/C(=C/C=C2C(=O)NC(=S)NC2=O)O1	-11%[57.1 µM]	-10%	-24%	-7%[57.1 µM]
CC(=O)[C@@H]1CC[C@H]2[C@@H]3CC[C@@H]4CC(=O)CC[C@]4(C)[C@H]3CC[C@]12C	nt	-16%	50µM*	nt
COc1ccc(N2C(=O)NC(=O)/C(=C\c3ccccc3[N+](=O)[O-])C2=O)cc1	10µM*	3%	50µM*	-6%
Cc1ccc2c(c1)NP(=S)(Oc1ccccc1)N2 (stereo not given)	4%[57.1 µM]	nt	-12%	2%[57.1 µM]
Cc1cccc(N2C(=O)NC(=O)/C(=C\c3cc(C)n(-c4sc5c(c4C#N)CCCC5)c3C)C2=O)c1C	-7%[57.1 µM]	-8%	16µM*	9%[57.1 µM]
CC1=C(O)C(=O)C=C2C1=CC=C1C2(C)CCC2(C)C3CC(C)(C(=O)O)CCC3(C)CCC12C (stereo not given)	20µM*	nt	28µM*	-14%
COc1ccc(-c2cc(=O)c3cc(OCC(=O)OC(C)C)ccc3o2)cc1	25%	11%	6%	173%
SMILES	rTrxR1 inhibitor	GCN5L2 inh	VDR inhibitor	TrxR1 substrate
CCOC(=O)C1=C(C)c2ccccc2OC1(C(=O)OCC)c1ccccc1 (stereo not given)	45µM*	-15%	5%	-12%
O=C1NC(=O)C(=O)C(=O)N1	nt	-13%	3.2µM*	nt
O=C1NC(=O)N(CC2CCCO2)C(=O)/C1=C/c1cccs1 (stereo not given)	-20%	-13%	-11%	10%
CN(C)c1ccc(C=C2C(=O)NC(=O)NC2=O)cc1[N+](=O)[O-]	?	-13%	-28%	1%[57.1 µM]
CC(CCC(=O)O)C1CCC2C3CC[C@@H]4CCCC[C@@]4(C)C3CC[C@@]12C (stereo not given in full)	nt	?	-20%	nt
CCC(C)n1c(=O)[nH]c(C)c(Br)c1=O (stereo not given)	nt	16%	12%	nt
CN[C@H](CC(C)C)C(=O)N[C@H]1C(=O)N[C@@H](CC(N)=O)C(=O)N[C@@H]2C(=O)N[C@H]3C(=O)N[C@H](C(=O)N[C@H](C(=O)O)c4cc(O)cc(O)c4-c4cc3ccc4O)[C@H](O)c3ccc(c(Cl)c3)Oc3cc2cc(c3O[C@@H]2O[C@H](CO)[C@@H](O)[C@H](O)[C@@H]2O[C@H]2C[C@](C)(N)[C@H](O)[C@H](C)O2)Oc2ccc(cc2Cl)[C@H]1O	9%[57.1 µM]	1%	-3%	9%[57.1 µM]
